Out of some 16,000 compounds screened, about 4,000 (25%) were called active. About 26% were inconclusive and are not listed. The call rests on the fitted dose curve; in most records, active means well fitted curve in the direction sought with a large enough effect; inconclusive means small, poorly fitted or top-dose-only effect, or effect the other way; inactive means no such curve, though single readings can be large or run the other way. Not all results are given here.
target: Cytochrome P450 2C9 (Homo sapiens) (UniProt P11712); experiment: Cytochrome panel assay with activity outcomes; settings: recombinant CYP, pro-luciferin dealkylation, luminescence, p450-cyp2c9; series mostly up to 57.1 µM; activity, negative = inhibition: at the top concentration
Sequence (P11712 whole entry, looked up): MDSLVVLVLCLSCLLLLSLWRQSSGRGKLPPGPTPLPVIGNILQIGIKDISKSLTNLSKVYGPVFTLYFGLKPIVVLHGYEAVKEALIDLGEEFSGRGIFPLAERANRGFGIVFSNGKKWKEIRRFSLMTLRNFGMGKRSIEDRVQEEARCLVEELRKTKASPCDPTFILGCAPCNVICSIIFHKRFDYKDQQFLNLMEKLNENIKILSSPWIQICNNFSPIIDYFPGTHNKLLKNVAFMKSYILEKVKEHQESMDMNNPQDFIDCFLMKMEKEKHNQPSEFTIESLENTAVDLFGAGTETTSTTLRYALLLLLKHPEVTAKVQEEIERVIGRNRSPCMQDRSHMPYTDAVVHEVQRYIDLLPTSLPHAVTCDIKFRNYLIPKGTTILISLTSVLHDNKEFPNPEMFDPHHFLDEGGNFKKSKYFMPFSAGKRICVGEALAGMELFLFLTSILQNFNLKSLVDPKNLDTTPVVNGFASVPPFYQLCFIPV
On the % scale 0 is the no-effect control and ±100 the full control effect.

| Structure (SMILES) | activity, negative = inhibition | AC50 |
| --- | --- | --- |
| Cc1cnn(CCC(=O)NNC(=S)Nc2ccc(F)cc2)c1 | -25.6% (inactive) | – |
| COC(=O)c1ccc(Oc2nc(N(C)C)nc(N3CCOCC3)n2)cc1 | -44.5% (inactive) | – |
| Cc1noc(C)c1-c1cncnc1N(C)Cc1ccco1 | 17.6% [at 2.29 µM] (inactive) | – |
| Cc1ccc(CCN2CC(C(=O)NCCN3CCCCCC3)CC2=O)cc1 (centres undefined) | -28.6% (inactive) | – |
| O=C(O)/C=C\C(=O)Nc1ccc2c(c1)-c1ccccc1C2 | -10.9% [at 11.4 µM] (inactive) | – |
| COc1ccc(NC(=O)C(c2ccc(OC)cc2)N(C)C(=O)CNC(C)=O)cc1 (centres undefined) | -6.03% (inactive) | – |
| Cc1ccc(SCC(=O)Nc2cccc(NC(=O)c3ccco3)c2)cc1 | – | 4.47 µM (active) |
| COC(=O)N1CCC2(CC1)CCN(c1cccc(-c3ccccc3)c1)CC2 | 10.7% (inactive) | – |
| O=C1Cc2c([nH]c3ccc(Br)cc23)-c2ccccc2N1 | -8.75% (inactive) | – |
| Cc1ccc(-n2nnnc2C(=Cc2ccc(N(C)C)cc2)c2nnnn2-c2ccc(C)cc2)cc1 | – | 3.55 µM (active) |
| CC(=O)c1c(N2CCC(C(N)=O)CC2)nc(=S)n(-c2ccccc2)c1C | -23.7% (inactive) | – |
| COc1ccc(-c2nc3cnc(OC)nc3n(-c3ccc(OC)cc3)c2=O)cc1 | 4.24% (inactive) | – |
| N#CC(c1ccccn1)(c1ncc(C(F)(F)F)cc1Cl)N1CCOCC1 (centres undefined) | -15.8% (inactive) | – |
| COc1ccc(C2/C(=C(/O)c3ccc4c(c3)CC(C)O4)C(=O)C(=O)N2CCN2CCOCC2)cc1 (centres undefined) | -36.8% (inactive) | – |
| O=C(NC1(C(F)(F)F)C(=O)Nc2c1c(=O)[nH]c(=O)n2-c1ccc(F)cc1)c1cccnc1 (centres undefined) | -9.59% (inactive) | – |
| CCC/C=C(\CCC)C(NS(=O)(=O)c1ccccc1)c1ccc(C(F)(F)F)cc1 (centres undefined) | – | 10 µM (active) |
| Clc1cccc(Cl)c1CSc1nnc(/C=C/c2ccccc2)o1 | -33% (inactive) | – |
| CC(C)(C)NC(=O)Cn1cnc([N+](=O)[O-])n1 | 6.83% (inactive) | – |
| CNC(=O)[C@H](C)[C@H]1C[C@]1(C)[C@H](NC(=O)OCc1ccccc1)c1ccccc1 | – | 10 µM (active) |
| N[C@]1(C(=O)O)CCc2cc(P(=O)(O)O)ccc21 | -9.65% (inactive) | – |
| CC1CCN(S(=O)(=O)c2ccc3c(c2)C(=NO)c2cc(S(=O)(=O)N4CCC(C)CC4)ccc2-3)CC1 | – | 3.98 µM (active) |
| CN(C)Cc1ccccc1-c1nccc(Nc2ccc(F)cc2)n1 | 6.01% [at 2.29 µM] (inactive) | – |
| Cc1noc(C)c1-c1nc(Nc2ccc(F)cc2)c2ccccc2n1 | -2.69% [at 2.29 µM] (inactive) | – |
| O=S(=O)(Nc1ccc2oc(-c3ccccc3)nc2c1)c1ccccc1 | – | 0.794 µM (active) |
| CCOCCCn1cnc2c(c1=O)c1nc3ccccc3nc1n2-c1ccccc1 | – | 15.8 µM (active) |

| Structure (SMILES) | activity, negative = inhibition | AC50 |
| --- | --- | --- |
| NCC[C@H](N)C(=O)O | 0.553% [at 11.4 µM] (inactive) | – |
| CS(=O)(=O)N1CCC2(CCCN(c3ccccn3)C2)CC1 | -16.9% (inactive) | – |
| NCCC(=O)O | 6.29% (inactive) | – |
| C[C@@H](CCCCC(=O)Nc1ccc(C(F)(F)F)cc1)NCCc1cnc[nH]1 | – | 7.94 µM (active) |
| Cc1ccc(SCCCn2cnc3ccccc3c2=O)cc1 | – | 12.6 µM (active) |
| CN(C)CCSCCO | 13.5% [at 11.4 µM] (inactive) | – |
| COC(=O)c1sccc1-c1ccc(C(=O)Nc2cccc(Cl)c2)o1 | – | 10 µM (active) |
| Clc1ccc(COC(Cn2ccnc2)c2ccc(Cl)cc2Cl)c(Cl)c1 (centres undefined) | – | 0.316 µM (active) |
| COc1ccccc1CNc1cc(-c2ccc(C(=O)N(C)C)cc2)ncn1 | 10% [at 2.29 µM] (inactive) | – |
| COc1cccc(CNCc2ccc(SC)cc2)c1OC | -20% (inactive) | – |
| O=c1cnc2cnc(Oc3cccc(Cl)c3)nc2n1C1CC1 | – | 6.31 µM (active) |
| Nc1ccccc1N=Nc1c(S(=O)(=O)O)cc2cc(S(=O)(=O)O)cc(O)c2c1O | -15.1% [at 11.4 µM] (inactive) | – |
| COc1ccc(C(=O)NNC(=O)Cc2ccc(-c3ccccc3)cc2)cc1OC | -6.38% (inactive) | – |
| Cc1cc(Cl)ccc1Oc1ncnc2oc(-c3ccccc3)cc12 | – | 4.47 µM (active) |
| O=C1[C@H]2[C@H]3[C@H](O)[C@H](O)C/C(=N/OC[C@@H](O)COCc4ccco4)[C@@H]3CC[C@@H]2C(=O)N1C[C@@H]1CCCO1 | 39.3% [at 11.4 µM] (inactive) | – |
| CC(C)OCCCNC(=O)C1CC(=O)N(C2CCCCCCC2)C1 (centres undefined) | -16.8% (inactive) | – |
| COc1cccc(NC(=S)NNC(=O)C(C)n2nc(C)c([N+](=O)[O-])c2C)c1 (centres undefined) | – | 5.01 µM (active) |
| CN(C)C(=O)c1ccc(-c2nc(Nc3ccncc3)c3ccccc3n2)cc1 | -8.55% [at 2.29 µM] (inactive) | – |
| O=C(c1ccco1)N1CCC[C@@]2(CCN(Cc3ccccc3)C2)C1 | 2.14% (inactive) | – |
| O=Nc1c(O)n(Cc2ccc(Cl)cc2)c2ccccc12 | – | 1.26 µM (active) |
| CC1(C)Cc2ccccc2C(NNC(=O)c2ccncc2)=N1 | -14.2% (inactive) | – |
| Cc1nc2ccccn2c1C(=O)CSc1ccccc1Cl | – | 11.2 µM (active) |
| CC[C@H](c1ccc(O)cc1)[C@@H](CC)c1ccc(O)cc1 | – | 5.01 µM (active) |
| Cc1ccc(C(=O)Nc2cc3c(oc2=O)CCCC3=O)cc1 | -13.2% (inactive) | – |
| Cc1ccc2nc(CC(=O)c3ccc4ccccc4c3)c(=O)[nH]c2c1 | -7.8% [at 11.4 µM] (inactive) | – |

| Structure (SMILES) | activity, negative = inhibition | AC50 |
| --- | --- | --- |
| Cc1cccc(N/C(=N\S(=O)(=O)c2ccccc2)C(F)(F)F)c1 | – | 2.51 µM (active) |
| Cc1ccccc1OC/C(O)=C(\C#N)c1nc2ccccc2[nH]1 | -1.16% (inactive) | – |
| c1ccc(-c2noc(CSc3nnnn3C3CCCCC3)n2)cc1 | – | 3.55 µM (active) |
| COc1ccc2c(c1)c(CC(=O)O)c(C)n2C(=O)c1ccc(Cl)cc1 | 6.09% (inactive) | – |
| Cc1ccc(C)c(S(=O)(=O)NC(CC(C)C)C(=O)O)c1 (centres undefined) | 2.73% (inactive) | – |
| Cc1noc(C)c1-c1cncnc1NCCN1CCOCC1 | -15.1% [at 2.29 µM] (inactive) | – |
| COc1cc(OC)c(OC)cc1C=NCC1(c2ccccc2)CCCC1 | 32.7% (inactive) | – |
| CC(C)CSC[C@@H]1O[C@H](n2cnc3c(N)nccc32)[C@H](O)[C@@H]1O | 3.85% [at 11.4 µM] (inactive) | – |
| Cc1ccccc1C(=O)N/N=C/c1ccncc1 | – | 12.6 µM (active) |
| CS(=O)(=O)N1CCC2(CCCN(c3ncccn3)C2)CC1 | -13.1% (inactive) | – |
| COc1ccc(-n2c(=O)c(-c3cn(C)c4ccccc34)nc3cnc(OC)nc32)cc1 | -6.46% (inactive) | – |
| O=C(c1ccccc1)c1c[nH]c(C(=O)NCc2cccnc2)c1 | – | 11.2 µM (active) |
| Cc1ccc2nc(-c3ccccc3)cc(C(=O)NCCCn3ccnc3)c2c1 | – | 0.1 µM (active) |
| Nc1ncnc2c1ncn2[C@H]1O[C@@H](C(=O)OCCO)[C@@H](O)[C@H]1O | -1.34% [at 11.4 µM] (inactive) | – |
| CC(CCc1ccccc1)NS(=O)(=O)c1ccccc1 (centres undefined) | – | 3.98 µM (active) |
| O=C(NCc1cccnc1)[C@@H]1[C@@H](C(=O)O)[C@H]2CC[C@@H]1O2 | -5.99% [at 11.4 µM] (inactive) | – |
| Cc1ccc(C(=O)C(OC(=O)COc2ccccc2C)c2ccccc2)cc1 (centres undefined) | – | 15.8 µM (active) |
| Cc1noc(C)c1-c1cc(NCc2ccccc2)ncn1 | 24.9% [at 2.29 µM] (inactive) | – |
| NC(=O)CNC(=O)[C@@H]1CC2(CC(c3ccccc3)=NO2)CN1C(=O)c1ccc(Br)cc1 (some centres undefined) | -2.63% (inactive) | – |
| O=c1c2ccccc2nc2n1CC/C2=C\c1ccccc1[N+](=O)[O-] | – | 5.01 µM (active) |
| CCC/C=C(\CCC)C(NS(=O)(=O)c1ccc(Cl)cc1)c1ccccc1 (centres undefined) | – | 2.51 µM (active) |
| CN1CCN(S(=O)(=O)c2ccc3[nH]cc(C(=O)O)c(=O)c3c2)CC1 | -21.4% (inactive) | – |
| O=[N+]([O-])c1ccc2c(c1)S(=O)c1ccccc1-2 (centres undefined) | -1.14% [at 11.4 µM] (inactive) | – |
| COC(=O)C1=C(C)C(c2ccc(OC)cc2)NC(=S)N1 (centres undefined) | – | 15.8 µM (active) |
| Cc1ccc(C(C(=O)NCc2ccco2)N(C(=O)CNC(=O)c2cccs2)c2ccc(C)cc2)cc1 (centres undefined) | -21.2% (inactive) | – |

| Structure (SMILES) | activity, negative = inhibition | AC50 |
| --- | --- | --- |
| COc1ccc(C2N(c3ccccn3)C(=O)C3CCCN32)c(OC)c1 (centres undefined) | -21.3% (inactive) | – |
| O=S(=O)(c1ccccc1)N1CCC2(CCCN(c3cccc(-c4ccccc4)c3)C2)CC1 | 17.6% (inactive) | – |
| COc1cccc(-c2ccc3ncnc(NCCc4c[nH]c5ccc(OC)cc45)c3c2)c1 | – | 0.398 µM (active) |
| COc1ccccc1N1CCN(CCN(C(=O)C2CCCCC2)c2ccccn2)CC1 | -3.2% (inactive) | – |
| COc1ccc2c(c1)c(CC(=O)OCC(=O)O)c(C)n2C(=O)c1ccc(Cl)cc1 | -5.28% [at 25.6 µM] (inactive) | – |
| Nc1nc(SCc2ccc([N+](=O)[O-])cc2)c2ncn([C@@H]3O[C@@H](CO)[C@@H](O)[C@H]3O)c2n1 | 13.2% (inactive) | – |
| O=C1C2C3C=CC(C3)C2C(=O)N1/N=C/c1cn(Cc2ccc(F)cc2)c2ccccc12 (centres undefined) | -27.4% (inactive) | – |
| Cn1c(=O)c(-c2cccs2)nc2cnc(OCc3ccccc3)nc21 | -29.1% (inactive) | – |
| CO/N=C\[C@@H](C)[C@H](OCc1ccccc1)C(C)C | -6.92% [at 11.4 µM] (inactive) | – |
| COC(=O)N1CCC2(CCCN(Cc3ccccc3)C2)CC1 | 0.0487% (inactive) | – |
| Nc1nc(Sc2ccc([N+](=O)[O-])c3nonc23)c2[nH]cnc2n1 | – | 3.16 µM (active) |
| O=c1c(-c2nc3ccccc3s2)cccn1Cc1ccccc1 | – | 3.16 µM (active) |
| O=S(=O)(c1ccccc1)N1CCC2(CC1)CN(c1ccccn1)C2 | -23.8% (inactive) | – |
| COc1ccccc1-c1cncnc1NCc1cnc(C)cn1 | 14.1% [at 2.29 µM] (inactive) | – |
| CS(=O)(=O)N1CCC2(CC1)CN(Cc1nccs1)C2 | – | 10 µM (active) |
| CC(C(=O)NC1CCCC1)N(C(=O)c1ccc(-c2ccccc2)[nH]1)c1ccccc1F (centres undefined) | – | 5.01 µM (active) |
| CCNc1ncc2nc(-c3cc(F)cc(F)c3)c(=O)n(-c3ccc(OC)cc3)c2n1 | 13.1% (inactive) | – |
| CC1(C)OCC([C@H](O)C2=CCCCC2=O)CO1 | 2.86% [at 11.4 µM] (inactive) | – |
| O=C(Nc1ccccc1)N1CCCC2(CCNCC2)C1 | -8.65% (inactive) | – |
| Cc1nnc(-c2cccc(Br)c2)c2cn(-c3ccccc3Cl)nc12 | – | 2.82 µM (active) |
| CCOC(=O)COc1c(OC)cc(Cl)cc1C1Nc2ccccc2C(=O)N1c1ccc(F)cc1 (centres undefined) | – | 0.282 µM (active) |
| Cc1ccc(C)n1N1C(=O)/C(=C\c2ccc(Cl)cc2)SC1=S | – | 5.01 µM (active) |
| NC(=O)Nn1c(CCC(=O)O)ccc1-c1ccc(F)cc1 | -5.74% (inactive) | – |
| COc1ccc(C)cc1NC(=O)CN1CCN(S(=O)(=O)c2ccc(F)cc2)CC1 | – | 2.51 µM (active) |
